Experimental data as given in PubChem BioAssay.
Values without a mark were called inactive. The other results are listed elsewhere or left out. The source made the active and inactive calls.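 How the source made its calls, unless noted: active means inhibition above the hit cutoff set in the earlier primary screen (cut at about 27% in these data); inactive means the rest.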

Tests used:
[1] = target: Nuclear receptor coactivator 3 (Homo sapiens) (UniProt Q9Y6Q9); assay: NCOA3 GAL4-fusion reporter inhibition – cell-based, luminescence, quadruplicate, confirmation (AID 588792;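 active means mean inhibition over 43.08%, the solvent-only control mean plus 3 SD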); settings: HEK293 GAL4-SRC3 luciferase reporter, at 3.6 µM, hits give high values
[2] = system: transactivating tegument protein VP16 (Human herpesvirus 1), Gal4-VP16 luciferase reporter; assay: repression of VP16-driven luciferase reporter – cell-based, luminescence, high throughput, counter-screen for SRC3 inhibitor project (AID 588794; in the data active means inhibition above about 30%); settings: mammalian cells, at 3.6 µM, hits give high values
[3] = target: (Lyso)-N-acylphosphatidylethanolamine lipase (Mus musculus) (UniProt Q8VD66); assay: mouse ABHD4 hydrolase blockers, triplicate – biochemical, fluorescence polarization, confirmation (AID 720658;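 active means mean inhibition across replicates above the hit cutoff set in the primary screen, cut at about 30% in these data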); settings: purified mABHD4, FP-Rh probe fluorescence polarization; at 8.92 µM; hits give high values
[4] = system: HIV-1 integrase (multimerization); assay: stimulation of HIV-1 integrase oligomerization – biochemical, TR-FRET, counter-screen for LEDGF/p75 integration inhibitor project (AID 1053131; in the data active means activation above about 8.9%); settings: TR-FRET HIV-1 integrase multimerization, at 7.7 µM, hits give high values
[5] = compounds disturbing TR-FRET signal readout – biochemical, HIV-1 IN multimerization, artefact control for LEDGF/p75-dependent integration inhibitor project, confirmation (AID 1053135;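 active means inhibition above the mean over all tested compounds plus 3 SD, which no compound reached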); settings: TR-FRET optical interference counterscreen, at 7.7 µM, hits give high values
[6] = system: HIV-1 integrase / human LEDGF/p75 complex; assay: blockers of LEDGF/p75-dependent integrase activity – biochemical, TR-FRET, confirmation (AID 1053136; in the data active means inhibition above about 14%); settings: TR-FRET LEDGF/p75-dependent HIV-1 integration, at 3.7 µM, hits give high values
[7] = target: Protein phosphatase methylesterase 1 (Homo sapiens) (UniProt Q9Y570); assay: human PME-1 methylesterase inhibition confirmation – biochemical, fluorescence polarization, FP-Rh probe, triplicate (AID 2171); settings: recombinant PME-1, FP-Rh probe fluorescence polarization; at 5.9 µM; hits give high values
[8] = target: Glutathione S-transferase omega-1 (Homo sapiens) (UniProt P78417); assay: recombinant GSTO1 blockers, retest – biochemical, fluorescence polarization, triplicate, counter-screen for RBBP9 inhibitor project, confirmation (AID 2176;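 active means inhibition above the primary screen's cutoff, its mean inhibition plus 3 SD, cut at about 35% in these data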); settings: recombinant GSTO1, probe fluorescence polarization; at 5.96 µM; hits give high values
[9] = target: Protein-arginine deiminase type-4 (Homo sapiens) (UniProt Q9UM07); assay: protein arginine deiminase 4 blockade, retest – biochemical, fluorescence polarization, confirmation (AID 488796;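 active means mean inhibition across replicates above the hit cutoff set by the earlier primary screen, cut at about 15% in these data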); settings: recombinant PAD4, RCA probe fluorescence polarization; at 6.36 µM; hits give high values
[10] = target: Platelet-activating factor acetylhydrolase IB subunit alpha1 (Homo sapiens) (UniProt Q15102); assay: inhibition of PAF acetylhydrolase 1B subunit 3 – biochemical, fluorescence polarization, human, confirmation (AID 493032;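 active means average inhibition over triplicate runs above the hit cutoff set in the earlier primary screen, cut at about 25% in these data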); settings: recombinant PAFAH1B3, FP-Rh activity-based probe, at 3.39 µM, hits give high values
[11] = system: TLR4-MyD88 interaction (human), BLA complementation; assay: disruptors of TLR4 binding to MyD88 – cell-based, HeLa CL3-4, BLA complementation, FRET ratio, confirmation (AID 941;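 active means mean inhibition across three repeat runs above about 25% carried over from the earlier screen, limit read from the data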); settings: CCF4 FRET ratio, at 8.4 µM, hits give high values
[12] = BLA reporter interference in HeLa cells – cell-based, full-length BLA, CCF4 FRET ratio, artefact control for TLR4-MyD88 binding inhibitor project, confirmation (AID 1237;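 active means mean inhibition over three repeats above about 26% taken from the earlier screen, limit read from the data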); settings: at 8.4 µM, hits give high values
[13] = reduced OD of T4-infected AddAB+ E. coli – absorbance, E. coli V3065, T4 phage, triplicate, AddAB inhibitor project, confirmation (AID 488942;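 active means mean inhibition above a set limit taken from the earlier primary screen, cut at about 13% in these data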); settings: E. coli V3065 expressing H. pylori AddAB, at 11.9 µM, hits give high values
[14] = reduced OD of phage-infected RecBCD+ V66 E. coli – absorbance, mutant T4 phage, counter-screen for AddAB inhibitor project (AID 488955;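 active means mean inhibition above the mean of solvent-only control wells plus 3 SD, cut at about 4% in these data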); settings: OD growth, at 11.9 µM, hits give high values
[15] = bacterial growth inhibitors – absorbance, counter-screen for AddAB inhibitor project, confirmation (AID 488956; in the data active means inhibition above about 25%); settings: bacterial viability, absorbance (AddAB counterscreen); at 11.9 µM; hits give high values
[16] = reduced OD of V66 E. coli with T4 gene 2 phage – absorbance, RecBCD inhibitor project, confirmation (AID 651982;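 active means mean inhibition over triplicates exceeding the hit threshold derived in the original primary screen, cut at about 11% in these data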); settings: E. coli V66 + T4 2- phage, growth OD; at 11.9 µM; hits give high values
[17] = bacterial growth inhibition – absorbance, high throughput, counter-screen for RecBCD inhibitor project (AID 651983; in the data active means inhibition above about 20%); settings: E. coli viability, absorbance (OD) growth; at 11.9 µM; hits give high values
[18] = reduced optical density, T4-challenged addAB+ bacteria – absorbance, E. coli V3065, T4 phage, counter-screen for RecBCD inhibitor project, confirmation (AID 651984;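 active means mean inhibition above the solvent-only control wells' mean plus 3 SD, cut at about 22% in these data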); settings: E. coli expressing H. pylori AddAB + T4 phage, OD growth; at 11.9 µM; hits give high values
[19] = target: Nuclear receptor coactivator 1 (Homo sapiens) (UniProt Q15788); assay: NCOA1 GAL4-fusion reporter inhibition – cell-based, luminescence, quadruplicate, confirmation (AID 588820;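 active means mean inhibition above 46.68%, the untreated control wells mean plus 3 SD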); settings: HEK293 GAL4-SRC1 luciferase reporter, at 3.6 µM, hits give high values
[20] = repression of VP16-driven luciferase reporter – cell-based, luminescence, high throughput, counter-screen for SRC1 inhibitor project (AID 588824; in the data active means inhibition above about 25%); settings: cell-based VP16 transactivation luciferase luminescence; at 3.6 µM; hits give high values
[21] = system: transactivating tegument protein VP16 (Human herpesvirus 1); assay: compounds suppressing VP16-driven luciferase signal – cell-based, luminescence, single concentration, counter-screen for SRC2 inhibitor project (AID 652007; in the data active means inhibition above about 36%); settings: cell-based VP16 transactivation luciferase reporter, at 8.9 µM, hits give high values
[22] = target: Nuclear receptor coactivator 2 (Homo sapiens) (UniProt Q15596); assay: inhibition of GAL4-SRC2 driven luciferase expression – cell-based, luminescence, HEK293, triplicate, confirmation (AID 652008;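 active means mean inhibition above 46.5%, the solvent-only control mean plus 3 SD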); settings: HEK293 GAL4-SRC2 luciferase reporter, at 8.9 µM, hits give high values
[23] = target: Platelet-activating factor acetylhydrolase (Homo sapiens) (UniProt Q13093); assay: inhibition of plasma PAF acetylhydrolase – biochemical, fluorescence polarization, human, confirmation (AID 463230;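 active means mean inhibition of the triplicate above the hit cutoff set for the earlier primary screen, cut at about 25% in these data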); settings: recombinant pPAFAH, FP-Rh probe fluorescence polarization; at 3.39 µM; hits give high values

Sequence of Protein phosphatase methylesterase 1 (Homo sapiens) (Q9Y570 whole entry, looked up): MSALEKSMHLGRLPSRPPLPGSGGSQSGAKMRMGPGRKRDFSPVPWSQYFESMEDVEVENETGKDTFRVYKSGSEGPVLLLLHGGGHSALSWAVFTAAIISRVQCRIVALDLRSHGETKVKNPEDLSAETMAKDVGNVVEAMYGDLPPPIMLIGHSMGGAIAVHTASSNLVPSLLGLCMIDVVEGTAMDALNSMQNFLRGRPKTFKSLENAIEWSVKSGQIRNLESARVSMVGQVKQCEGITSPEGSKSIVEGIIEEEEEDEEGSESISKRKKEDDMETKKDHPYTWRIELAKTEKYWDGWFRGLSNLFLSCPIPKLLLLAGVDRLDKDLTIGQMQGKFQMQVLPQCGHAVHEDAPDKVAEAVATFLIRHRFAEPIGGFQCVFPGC
Sequence of Protein-arginine deiminase type-4 (Homo sapiens) (Q9UM07 whole entry, looked up): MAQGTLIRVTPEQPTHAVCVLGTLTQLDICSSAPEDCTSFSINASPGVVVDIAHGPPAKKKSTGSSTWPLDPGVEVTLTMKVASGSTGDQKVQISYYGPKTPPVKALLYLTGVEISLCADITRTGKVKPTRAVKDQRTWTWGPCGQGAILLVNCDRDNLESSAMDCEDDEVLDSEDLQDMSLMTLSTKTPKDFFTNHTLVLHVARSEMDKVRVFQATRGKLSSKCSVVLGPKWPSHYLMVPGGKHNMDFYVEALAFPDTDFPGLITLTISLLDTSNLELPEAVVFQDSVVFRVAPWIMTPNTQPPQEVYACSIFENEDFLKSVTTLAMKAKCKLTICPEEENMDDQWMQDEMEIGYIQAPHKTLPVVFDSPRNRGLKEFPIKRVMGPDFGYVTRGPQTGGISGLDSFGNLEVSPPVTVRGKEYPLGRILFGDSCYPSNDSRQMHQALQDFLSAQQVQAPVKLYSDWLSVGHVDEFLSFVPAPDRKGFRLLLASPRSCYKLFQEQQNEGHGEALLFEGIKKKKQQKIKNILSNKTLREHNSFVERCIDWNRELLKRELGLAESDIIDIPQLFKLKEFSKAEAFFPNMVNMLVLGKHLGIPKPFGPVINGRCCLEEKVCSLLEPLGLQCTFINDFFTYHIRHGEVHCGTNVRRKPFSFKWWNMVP
Sequence of Nuclear receptor coactivator 3 (Homo sapiens) (Q9Y6Q9 whole entry, looked up, the tested form may be a part): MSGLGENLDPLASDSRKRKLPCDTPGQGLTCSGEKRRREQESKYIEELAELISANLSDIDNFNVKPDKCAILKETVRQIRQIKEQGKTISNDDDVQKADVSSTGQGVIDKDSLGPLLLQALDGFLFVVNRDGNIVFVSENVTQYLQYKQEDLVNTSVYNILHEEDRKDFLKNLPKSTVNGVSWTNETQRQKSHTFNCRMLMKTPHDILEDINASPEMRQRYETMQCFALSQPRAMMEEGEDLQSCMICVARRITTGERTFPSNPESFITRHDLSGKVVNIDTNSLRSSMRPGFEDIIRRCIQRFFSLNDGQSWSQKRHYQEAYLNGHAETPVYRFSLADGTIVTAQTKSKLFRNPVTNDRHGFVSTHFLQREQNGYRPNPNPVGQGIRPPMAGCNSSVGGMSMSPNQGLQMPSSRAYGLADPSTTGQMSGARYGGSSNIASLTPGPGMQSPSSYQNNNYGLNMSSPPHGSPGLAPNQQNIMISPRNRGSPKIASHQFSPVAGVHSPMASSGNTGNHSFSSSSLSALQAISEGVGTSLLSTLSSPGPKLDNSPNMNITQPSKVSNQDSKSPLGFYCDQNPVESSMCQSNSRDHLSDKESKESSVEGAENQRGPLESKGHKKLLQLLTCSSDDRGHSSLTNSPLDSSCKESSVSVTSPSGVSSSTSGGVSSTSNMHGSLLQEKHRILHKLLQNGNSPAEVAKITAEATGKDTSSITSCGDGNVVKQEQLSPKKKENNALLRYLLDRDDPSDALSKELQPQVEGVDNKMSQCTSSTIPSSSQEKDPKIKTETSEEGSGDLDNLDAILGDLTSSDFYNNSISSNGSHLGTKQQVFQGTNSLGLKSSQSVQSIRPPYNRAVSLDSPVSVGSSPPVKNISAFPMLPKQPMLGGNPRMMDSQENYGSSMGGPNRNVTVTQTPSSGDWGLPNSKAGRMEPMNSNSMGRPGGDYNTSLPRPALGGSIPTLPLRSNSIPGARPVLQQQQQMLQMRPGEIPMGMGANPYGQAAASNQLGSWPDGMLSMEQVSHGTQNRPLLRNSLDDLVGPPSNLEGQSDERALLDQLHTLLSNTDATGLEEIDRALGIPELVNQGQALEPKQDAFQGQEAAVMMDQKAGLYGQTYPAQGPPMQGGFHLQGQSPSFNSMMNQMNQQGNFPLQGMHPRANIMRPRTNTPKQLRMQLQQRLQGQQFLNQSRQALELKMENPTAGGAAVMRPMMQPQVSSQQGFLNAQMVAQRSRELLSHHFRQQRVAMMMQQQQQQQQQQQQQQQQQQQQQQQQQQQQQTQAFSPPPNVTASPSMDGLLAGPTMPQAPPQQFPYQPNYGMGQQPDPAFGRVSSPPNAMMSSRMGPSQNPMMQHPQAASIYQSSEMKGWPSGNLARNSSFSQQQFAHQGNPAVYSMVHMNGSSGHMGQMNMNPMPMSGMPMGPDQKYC
Sequence of Glutathione S-transferase omega-1 (Homo sapiens) (P78417 whole entry, looked up): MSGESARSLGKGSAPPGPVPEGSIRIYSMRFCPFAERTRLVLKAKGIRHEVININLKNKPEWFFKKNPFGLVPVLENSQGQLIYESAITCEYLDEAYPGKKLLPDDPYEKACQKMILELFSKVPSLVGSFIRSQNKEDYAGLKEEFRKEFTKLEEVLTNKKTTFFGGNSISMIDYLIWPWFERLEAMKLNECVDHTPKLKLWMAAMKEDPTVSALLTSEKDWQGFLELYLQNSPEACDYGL
Sequence of Platelet-activating factor acetylhydrolase IB subunit alpha1 (Homo sapiens) (Q15102 whole entry, looked up): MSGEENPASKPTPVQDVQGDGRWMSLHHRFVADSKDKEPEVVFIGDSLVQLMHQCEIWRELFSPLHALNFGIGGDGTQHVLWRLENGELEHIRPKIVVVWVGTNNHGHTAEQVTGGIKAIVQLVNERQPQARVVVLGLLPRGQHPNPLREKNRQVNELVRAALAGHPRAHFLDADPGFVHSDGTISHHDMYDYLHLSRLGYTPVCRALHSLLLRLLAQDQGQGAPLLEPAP
Sequence of (Lyso)-N-acylphosphatidylethanolamine lipase (Mus musculus) (Q8VD66 whole entry, looked up): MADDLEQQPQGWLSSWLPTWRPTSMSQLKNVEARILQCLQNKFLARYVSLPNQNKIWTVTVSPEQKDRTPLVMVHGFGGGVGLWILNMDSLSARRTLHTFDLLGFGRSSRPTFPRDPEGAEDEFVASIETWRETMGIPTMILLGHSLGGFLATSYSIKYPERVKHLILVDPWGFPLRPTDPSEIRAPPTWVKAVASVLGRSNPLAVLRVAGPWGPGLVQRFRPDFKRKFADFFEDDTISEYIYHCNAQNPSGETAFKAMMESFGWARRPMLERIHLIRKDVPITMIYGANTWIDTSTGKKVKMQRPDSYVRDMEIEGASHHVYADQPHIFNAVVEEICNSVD
Sequence of Nuclear receptor coactivator 2 (Homo sapiens) (Q15596 whole entry, looked up, the tested form may be a part): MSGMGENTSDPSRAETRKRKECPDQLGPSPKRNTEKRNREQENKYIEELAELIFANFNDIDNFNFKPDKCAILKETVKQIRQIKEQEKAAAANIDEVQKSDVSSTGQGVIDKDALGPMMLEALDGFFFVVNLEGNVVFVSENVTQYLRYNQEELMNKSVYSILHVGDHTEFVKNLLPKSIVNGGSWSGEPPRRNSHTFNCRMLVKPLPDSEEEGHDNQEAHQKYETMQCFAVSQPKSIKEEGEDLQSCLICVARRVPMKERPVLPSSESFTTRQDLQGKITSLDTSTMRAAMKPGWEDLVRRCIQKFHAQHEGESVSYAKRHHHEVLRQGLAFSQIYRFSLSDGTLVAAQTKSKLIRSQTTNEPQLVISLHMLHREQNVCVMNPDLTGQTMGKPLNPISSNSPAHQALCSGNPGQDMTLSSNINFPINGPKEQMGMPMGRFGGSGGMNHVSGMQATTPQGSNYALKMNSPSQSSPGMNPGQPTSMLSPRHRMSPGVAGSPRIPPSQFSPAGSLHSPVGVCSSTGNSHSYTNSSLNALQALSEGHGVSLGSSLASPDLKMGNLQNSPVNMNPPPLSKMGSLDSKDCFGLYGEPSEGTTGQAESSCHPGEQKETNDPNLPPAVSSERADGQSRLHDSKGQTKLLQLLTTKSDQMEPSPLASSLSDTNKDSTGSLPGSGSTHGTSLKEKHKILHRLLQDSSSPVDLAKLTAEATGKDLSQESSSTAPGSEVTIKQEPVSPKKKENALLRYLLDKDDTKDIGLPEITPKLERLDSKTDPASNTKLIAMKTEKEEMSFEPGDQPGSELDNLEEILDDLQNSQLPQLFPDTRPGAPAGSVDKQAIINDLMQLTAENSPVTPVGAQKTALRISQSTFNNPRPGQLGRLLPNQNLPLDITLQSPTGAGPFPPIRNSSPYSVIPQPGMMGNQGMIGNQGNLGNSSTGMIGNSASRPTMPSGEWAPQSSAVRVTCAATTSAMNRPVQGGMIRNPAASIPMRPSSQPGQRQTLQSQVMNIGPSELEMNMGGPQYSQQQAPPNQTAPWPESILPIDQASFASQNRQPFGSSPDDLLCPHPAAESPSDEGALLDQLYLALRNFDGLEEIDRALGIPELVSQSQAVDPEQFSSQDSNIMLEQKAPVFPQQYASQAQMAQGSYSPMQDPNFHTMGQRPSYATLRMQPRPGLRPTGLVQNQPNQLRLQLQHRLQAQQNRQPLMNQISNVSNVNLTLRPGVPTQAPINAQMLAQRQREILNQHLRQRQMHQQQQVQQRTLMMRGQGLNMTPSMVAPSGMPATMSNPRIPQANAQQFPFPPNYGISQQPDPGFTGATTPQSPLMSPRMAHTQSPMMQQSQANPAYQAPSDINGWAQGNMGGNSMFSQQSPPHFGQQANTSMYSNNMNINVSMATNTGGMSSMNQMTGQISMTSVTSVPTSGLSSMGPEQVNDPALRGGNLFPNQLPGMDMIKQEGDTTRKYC

CCOc1cccc(=NC2CCCCC2)c2c(C)[nH]c(C)c12
inhibition [1]: 21.3%
inhibition [2]: 20.1%
inhibition [3]: 16.3%
activation [4]: 0.2%
inhibition [5]: -0.97%
inhibition [6]: -1.3%

C[n+]1c2ccccc2nc2ccc(NCCO)cc21
inhibition [7]: 35% (active)

O=C(CF)NC(Nc1cccc2cccnc12)C(Cl)(Cl)Cl (stereo unspecified)
inhibition [7]: 53% (active)

O=c1c2ccccc2nc(/C=C/c2ccc(O)c(O)c2)n1-c1ccccc1
inhibition [7]: -7.92%

O=C(CN1CC=C(c2ccccc2)CC1)Nc1c(Cl)cccc1Cl
inhibition [7]: 28.2% (active)

CC(=O)c1ccc2c(c1)C1C(Cl)C(Sc3ccccc3[N+](=O)[O-])CC1C(c1ccccc1)N2 (stereo unspecified)
inhibition [7]: 23.8%

CC(=O)c1ccc2c(c1)C1C(Cl)C(Sc3ccccc3[N+](=O)[O-])CC1C(C(=O)O)N2 (stereo unspecified)
inhibition [7]: 25.9%

CCCCn1c(C)c(C(=O)OCC)c2c(CN3CCCC3)c(O)ccc21
inhibition [7]: 10.3%

Oc1c(Br)c(Br)c(Br)c(Br)c1Br
inhibition [7]: 84.2% (active)

Cc1ccc(C(O)P(=O)(Oc2ccccc2)Oc2ccccc2)cc1 (stereo unspecified)
inhibition [7]: 59.9% (active)

CCOC(=O)c1c(N)n(Cc2ccccc2)c2nc3ccccc3nc12
inhibition [8]: 13.8%
inhibition [9]: -4.66%
inhibition [10]: 8.51%
activation [4]: -0.51%
inhibition [5]: 2.59%
inhibition [6]: -1.64%

COc1ccc(CN2CCN(c3ccccc3F)CC2)c(OC)c1
inhibition [11]: -8.64%
inhibition [12]: 4.55%

O=[N+]([O-])c1cnc2ccc3ccccc3c2c1
inhibition [13]: 103% (active)
inhibition [14]: 21.8% (active)
inhibition [15]: 63.5% (active)
inhibition [16]: 18.2% (active)
inhibition [17]: 20.3% (active)
inhibition [18]: 76.8% (active)

COc1ccc(C(O)P(=O)(Oc2ccccc2)Oc2ccccc2)cc1 (stereo unspecified)
inhibition [7]: 42.8% (active)

O=P(CCl)(Nc1ccccc1)C(Cl)(Cl)Cl (stereo unspecified)
inhibition [7]: 45.2% (active)

CN1/C(=C\C=C\C2=[N+](C)c3ccc4ccccc4c3C2(C)C)C(C)(C)c2ccccc21
inhibition [7]: 79.1% (active)

O=C1C(=O)c2ccccc2-c2ccccc21
inhibition [7]: 42.8% (active)
inhibition [1]: 97.1% (active)
inhibition [2]: 95.2% (active)
inhibition [19]: 95.1% (active)
inhibition [20]: 93.5% (active)
inhibition [21]: 96.5% (active)
inhibition [22]: 98.8% (active)

COc1ccccc1C1=NCc2nnc(CSC)n2-c2ccc(Cl)cc21
inhibition [9]: 12.9%

O=C1CC(=O)N(Cc2ccccc2)C(=O)N1CCCCCCN1C(=O)CC(=O)N(Cc2ccccc2)C1=O
inhibition [23]: 4.95%
